# VLA-4 inh: inhibition in a human VLA-4 binding assay; P13612; VLA-4 expressing cells, ligand binding flow cytometry; inhibition, % (about 7 µM as worked out from the volumes in the protocol); 330,000 compounds, 0.2% hits; in the data active means inhibition above about 50%
# Target sequence (P13612 whole entry, looked up): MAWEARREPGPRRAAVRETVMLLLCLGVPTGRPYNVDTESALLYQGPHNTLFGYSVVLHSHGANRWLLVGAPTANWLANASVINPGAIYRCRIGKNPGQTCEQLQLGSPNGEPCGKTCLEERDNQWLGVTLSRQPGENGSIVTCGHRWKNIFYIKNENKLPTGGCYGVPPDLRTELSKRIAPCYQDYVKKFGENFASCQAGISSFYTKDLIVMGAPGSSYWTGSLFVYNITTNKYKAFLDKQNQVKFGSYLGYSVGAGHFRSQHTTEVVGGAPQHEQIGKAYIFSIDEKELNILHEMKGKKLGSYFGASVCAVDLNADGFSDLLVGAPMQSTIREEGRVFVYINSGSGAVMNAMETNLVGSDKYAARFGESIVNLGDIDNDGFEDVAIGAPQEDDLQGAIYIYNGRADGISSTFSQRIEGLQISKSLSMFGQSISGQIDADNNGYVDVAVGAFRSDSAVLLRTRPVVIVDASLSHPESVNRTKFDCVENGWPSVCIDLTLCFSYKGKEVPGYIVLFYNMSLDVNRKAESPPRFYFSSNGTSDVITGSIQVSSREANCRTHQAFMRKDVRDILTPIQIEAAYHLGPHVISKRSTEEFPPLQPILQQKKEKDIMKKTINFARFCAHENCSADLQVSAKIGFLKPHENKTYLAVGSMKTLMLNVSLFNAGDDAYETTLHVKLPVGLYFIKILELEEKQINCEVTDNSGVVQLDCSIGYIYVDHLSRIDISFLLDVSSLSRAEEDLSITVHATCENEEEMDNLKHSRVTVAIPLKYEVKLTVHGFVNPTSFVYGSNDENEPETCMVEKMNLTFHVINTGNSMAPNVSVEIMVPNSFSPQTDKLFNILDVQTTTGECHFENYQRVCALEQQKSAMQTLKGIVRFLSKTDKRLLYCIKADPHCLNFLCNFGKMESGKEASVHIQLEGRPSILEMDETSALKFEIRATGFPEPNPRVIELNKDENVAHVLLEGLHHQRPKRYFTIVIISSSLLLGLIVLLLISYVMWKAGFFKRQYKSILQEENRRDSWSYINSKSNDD
# GRK2 inh: human GRK2 inhibition via aptamer displacement; 330,000 compounds, 0.59% hits; inhibition of aptamer binding, % at 10 µM; P25098; bead flow cytometry, FAM-aptamer displacement from GRK2; AID 488847;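 active means inhibition of aptamer binding above 40%, roughly 3 SD of noise, on plates passing a quality check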;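 further: median bead fluorescence of bound FAM aptamer so fluorescent compounds give negative values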
# NTR1 agonist: agonists of human neurotensin receptor NTR1; 330,000 compounds, 0.17% hits; NTR1-U2OS beta-arrestin-GFP spot imaging, agonist mode; P30989; activation, % at 20 µM;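 active means activation at or above 40% of the spot to cytoplasm intensity ratio, with at least 20 cells analyzed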
# Bfl-1 A1 inh: inhibitors of the anti-apoptotic protein A1, read as caspase activation. 330,000 compounds, 0.066% hits. caspase activation, % (no concentration beside the values). MEF A1-2A-BIM cells, Caspase-Glo 3/7 luminescence, 3 h; percent of clofoctol response, vehicle zero;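 active means over half of replicate activation scores above 10%, or exactly half above 10 with the replicate mean above 10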
# B2AR ag: agonists of human beta-2 adrenergic receptor inducing internalization | 340,000 compounds, 0.43% hits | AID 504454 | response, % (no concentration beside the values) | P07550 | Am2.2-beta2AR cells, FAP receptor internalization, flow cytometry;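 active means response above a set limit, near 3 SD of response in nonfluorescent compounds, cut at about 42% in these data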
# GRK2 CP1: confirmation of human GRK2 inhibitors displacing RNA aptamer; shares compounds with GRK2 inh; bead-bound GRK2, FAM-aptamer displacement, flow cytometry; aptamer displacement, % at 10 µM; 2,000 compounds, 4% hits; AID 504451;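 active means aptamer displacement above 40%, near three times the noise of non-fluorescent compounds, on plates passing quality checks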;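 further: negative values mostly reflect intrinsic compound fluorescence rather than true enhancement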
# Aptamer quench 1: counter-screen for GRK2 aptamer inhibitors: fluorescent aptamer quenchers | fluorescence change (kMESF span), kMESF (test concentration not listed) | shares compounds with GRK2 inh | Fluorescent RNA aptamer beads, quenching, flow cytometry; stronger effect = higher value | AID 504521 | 110 tested, under 10 active;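 active means compounds whose bead fluorescence drops by more than 37 kMESF across the dose range, marking them as dye quenchers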
# FAM quench CP1: counter-screen for GRK2 aptamer inhibitors: fluorescent aptamer quenchers | shares compounds with GRK2 inh | fluorescence response (% of DMSO), % at 10 µM | AID 504580 | Carboxyfluorescein RNA aptamer on beads, flow cytometry quenching; stronger effect = lower value | 2,000 tested, under 10 active;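 active means compounds that quench the bead-bound fluorescent RNA probe, cutting fluorescence to under half of the solvent control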;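 further: counterscreen run without GRK2 so only probe quenching by compound is measured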
# GRK2 confirm 2: confirmation of human GRK2 inhibitors binding RNA aptamer site; shares compounds with GRK2 inh; bead-bound GRK2, FAM-aptamer displacement, flow cytometry; inhibition of aptamer binding, % at 10 µM; 360 tested, under 10 active; AID 504782;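 active means inhibition of aptamer binding above 40%, about triple the noise seen with nonglowing compounds, on plates passing quality control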;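 further: negative values mostly come from compounds that fluoresce themselves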
# FAM quench CP2: counter-screen for GRK2 binding hits: quenchers of fluorescent RNA aptamer | carboxyfluorescein RNA aptamer beads, flow cytometry quenching; stronger effect = lower value | shares compounds with GRK2 inh | fluorescence response vs DMSO, % at 10 µM | 360 tested, under 10 active | AID 588494;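 active means response vs DMSO under 50%, meaning signal dropped by over half, treated as fluorescence quencher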;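 further: labelled aptamer on streptavidin beads without GRK2 as a quench counter-screen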
# A number is an active result; i = inactive; nt = not tested or not shown. This is a sample that favours compounds with a hit; in the whole collection about 1.3% have one here.
SMILES,VLA-4 inh,GRK2 inh,NTR1 agonist,Bfl-1 A1 inh,B2AR ag,GRK2 CP1,FAM quench CP1,others
CCC(C(=O)NCc1cccnc1)n1nc(C)n2c(cc3occc32)c1=O (stereo unspecified),i,i,i,i,i,nt,nt,
COc1cccc(OC)c1C(=O)Nc1ccc(N2CCCC2)cc1,i,100,i,i,i,i,i,
CC1(C)CC(O)(CNCc2ccc3c(c2)OCO3)CCO1 (stereo unspecified),i,i,i,i,i,nt,nt,
O=C(/C=C/c1ccc(Cl)cc1)c1cccnc1,i,i,i,i,i,nt,nt,
Cc1nn(CCCC(=O)NCc2ccc(F)cc2)c(C)c1[N+](=O)[O-],i,i,i,i,i,nt,nt,
CC(=O)NCCNc1nc2c(-c3cccc(C)c3)nnn2c2ccccc12,i,65,i,i,i,i,i,
Fc1ccc2nc(C(F)(F)F)cc(N3CCOCC3)c2c1,i,i,nt,i,i,nt,nt,
COc1cc(/C=C/C(=O)Nc2ccc3nc4n(c(=O)c3c2)CCCC4)cc(OC)c1OC,i,92.0,i,i,i,i,i,
CCc1nc2ccc(C(=O)N(C)CC(=O)Nc3cccc(F)c3)cc2nc1CC,i,i,i,i,i,nt,nt,
CC(=O)Nc1nc2cc([N+](=O)[O-])ccc2s1,i,i,i,i,i,nt,nt,
O=C(COC(=O)CSc1ccc(F)cc1)NCc1ccco1,i,i,i,i,i,nt,nt,
Cc1occc1C(=O)N/N=C/C(Br)=C/c1ccccc1,i,i,i,i,i,i,i,
COc1cc(Cl)ccc1OCc1cc(C(=O)N(C)CCc2cnn(C)c2)no1,i,i,i,i,i,nt,nt,
COc1ccc(/C=C(\NC(=O)c2ccccc2)C(=O)N2CCC(C)CC2)cc1,nt,nt,i,nt,i,nt,nt,
NC(=O)c1ccsc1NC(=O)CS(=O)(=O)c1ccccc1,i,i,i,i,i,nt,nt,GRK2 confirm 2=i;FAM quench CP2=i
C=C(C)C(=O)Nc1cccc(C2=NOC3(C2)C[C@@H](C(N)=O)N(C(=O)CC(c2ccccc2)c2ccccc2)C3)c1 (stereo partly specified),i,88,i,i,i,80,i,Aptamer quench 1=i
O=c1c2c(ncn2C2CCCC2)n(Cc2ccccc2)c(=O)n1CCOc1ccc(Br)cc1,i,100,i,i,i,nt,nt,GRK2 confirm 2=i;FAM quench CP2=i
COc1ccc(-c2cc(C(=O)Nc3cc(OC)cc(C(=O)Nc4cccc(C(F)(F)F)c4)c3)[nH]n2)cc1,i,i,i,i,i,i,i,
O=C1c2nccnc2C(=O)N1c1ccc(C(F)(F)F)cc1,i,57.0,i,i,i,i,i,
CN1C[C@@H]2[C@@H]3C(=O)N(Cc4ccccc4)C(=O)[C@@H]3[C@](C)(C1=O)N2C(=O)c1ccc(Cl)cc1,i,i,i,i,i,nt,nt,
O=C(Cc1cc(C(=O)O)c2ccccc2n1)Nc1ccccc1,i,i,i,i,i,nt,nt,
CC12CCC(=O)N1C(C(=O)Nc1ccccc1N1CCCCC1)CS2 (stereo unspecified),i,i,i,i,i,nt,nt,
Cc1ccc(NC(=O)CCNS(=O)(=O)c2ccc(OC(F)(F)F)cc2)c(O)c1,i,i,i,i,i,nt,nt,
CC(C)Oc1ccc(CNCC2(O)CCOC(C)(C)C2)cc1 (stereo unspecified),i,57,i,i,i,i,i,
CCN1/C(=C2/SC(=S)N(NC(C)=O)C2=O)Sc2ccccc21,i,i,i,i,i,nt,nt,
CC(=O)NCCc1ccc(O)cc1,i,i,i,i,i,nt,nt,

# Source: PubChem BioAssay
